Sampled rows, rich in hits. Any-hit rate of the full collection: about 12%.
RORg inh – inhibitors of mouse ROR gamma transcriptional activity; P51450; Drosophila S2 Gal4-RORgamma UAS-luciferase reporter, 20 h; Potency, µM (top dose mostly 53.6 µM), without a hit: at the top dose activity change, negative = inhibition, hits mostly inhibitors; 310,000 tested, 5.4% active; AID 2551; further: nearly all actives have a fitted effect of over 60% in size
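Drosophila S2 cells stably expressing Gal4-DBD/mouse RORγ fusion under metallothionein promoter plus UAS-luciferase; compound 1 h, then 700 uM CuSO4 induction for 20 h at ambient temperature; inhibition read as reduced luminescence.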
PLK1 PBD inh – PLK1 (human) polo-box domain binding inhibition; P53350; Plk1 PBD binding of FITC phosphopeptide, fluorescence polarization; Potency, µM, inactives show max response, negative = inhibition, usual class: inhibitors; 360,000 tested, 2.8% active; further: series mostly up to about 57 µM; nearly all actives have a fitted effect of over 65% in size
Sfp PPTase inh – Sfp phosphopantetheinyl transferase inhibition. Potency, µM, inactives show largest response in the series, negative = inhibition, actives largely listed as inhibitors. Biochemical Sfp PPTase activity, qHTS. AID 1490. 310,000 tested, 3.5% active;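 further: the enzyme is Sfp with the accession as filed and its product quenches rhodamine fluorescence; 0% = enzyme reaction without inhibitor and -100% = no enzyme wells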
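With Hepes-Na pH 7.6 buffer containing 10 mM MgCl2, Sfp (15 nM) modified BHQ-2-YbbR (12.5 uM) using rhodamine-CoA (5 uM). Two reads 30 minutes apart at 525/598 nm yielded each well's rate.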
VP16 counter – inhibits Gal4-VP16 luciferase reporter, ROR gamma counter-screen | 310,000 tested, 3.5% active | Potency, µM (series often up to 53.6 µM), for inactives: at the highest dose activity, negative = inhibition, actives largely listed as inhibitors | Drosophila S2 Gal4-VP16 UAS-luciferase, luminescence, 20 h;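 further: Gal4-VP16 expression switched on by copper sulfate through the metallothionein promoter; nearly all actives have a fitted effect of over 50% in size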
ALDH1A1 block – blocks purified human ALDH1A1 activity. Purified ALDH1A1, NADH fluorescence, propionaldehyde substrate. Potency, µM (top dose mostly 75.3 µM), for inactives: top-dose activity, negative = inhibition, most hits filed as inhibitors. 220,000 tested, 7.3% active. AID 1030; active means well fitted inhibition curve with a large enough effect, not every such curve was filed as active; inconclusive means small, poorly fitted or top-dose-only effect, or another doubt; inactive means no such curve, though single readings can be large or run the other way;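 further: plate controls were no enzyme wells and a reference inhibitor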
Target sequence (P00352 whole entry, looked up): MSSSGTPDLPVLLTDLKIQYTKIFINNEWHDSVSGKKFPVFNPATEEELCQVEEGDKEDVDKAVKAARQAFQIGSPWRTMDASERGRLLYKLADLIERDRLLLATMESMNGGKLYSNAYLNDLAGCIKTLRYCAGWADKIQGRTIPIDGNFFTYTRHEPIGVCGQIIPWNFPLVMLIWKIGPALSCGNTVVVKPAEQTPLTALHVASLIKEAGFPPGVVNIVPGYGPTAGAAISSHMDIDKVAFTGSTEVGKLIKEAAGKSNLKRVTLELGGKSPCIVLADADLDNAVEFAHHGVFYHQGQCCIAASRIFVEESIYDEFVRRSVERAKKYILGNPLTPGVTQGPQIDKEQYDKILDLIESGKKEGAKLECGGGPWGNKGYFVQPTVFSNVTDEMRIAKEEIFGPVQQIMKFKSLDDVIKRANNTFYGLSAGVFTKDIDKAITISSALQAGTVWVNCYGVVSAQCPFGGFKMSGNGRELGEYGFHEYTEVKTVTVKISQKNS
* marks the source's active call; other numbers are inactive results; [ ] = another dose, or the depositor's remark. Unless noted, the call rests on the fitted dose curve; in most records, active means well fitted curve in the direction sought with a large enough effect; inconclusive means small, poorly fitted or top-dose-only effect, or another doubt; inactive means no such curve, though single readings can be large; an effect the other way counts as inactive or inconclusive. Unless noted, on the % scale 0 is the no-effect control and ±100 the full control effect; potency means the concentration at half of the fitted maximal effect.

What do the screens show for `COc1ccc(-c2ccc(-c3noc(C(C)C)n3)c(OC)n2)cc1`?
RORg inh: 33.7%; PLK1 PBD inh: -4.0%; Sfp PPTase inh: 56.2µM*; VP16 counter: 7.6%; ALDH1A1 block: inconclusive

How did CCOC(=O)[C@]12CCCC=C1N(Cc1cccc3ccccc13)C(=O)[C@H](CC(=O)NCCCOC)C2 do in these assays?
PLK1 PBD inh: 4.1%

Results for CC(=O)CC1(O)C(=O)N(CN2CCN(c3ccccc3)CC2)c2ccccc21 (configuration not stated) ?
RORg inh: 5.5%; PLK1 PBD inh: -11.2%; Sfp PPTase inh: 7.0%; VP16 counter: -0.9%; ALDH1A1 block: 4.8%

What do the screens show for `CCOc1ccccc1NC(=O)/C=C/c1ccccc1[N+](=O)[O-]`?
RORg inh: 32.3%[10 µM]; PLK1 PBD inh: -14.7%; Sfp PPTase inh: -8.7%; VP16 counter: -3.0%; ALDH1A1 block: -0.6%

Results for CC1CCCN(S(=O)(=O)c2ccc(C(=O)Nc3nnc(C4=COCCO4)o3)cc2)C1 (configuration not stated) ?
RORg inh: 0.794µM*; Sfp PPTase inh: -10.0%; VP16 counter: 1.12µM*

What do the screens show for `COc1ccccc1CN1CCNC(=O)C1CC(=O)NCCC1=CCCCC1` (configuration not stated)?
RORg inh: 27.6%; PLK1 PBD inh: -7.4%; Sfp PPTase inh: -11.6%; VP16 counter: 8.1%; ALDH1A1 block: 25.1µM*

What do the screens show for `CCCCCCC1CC(CCc2nc(=S)[nH][nH]2)C(=O)O1` (configuration not stated)?
RORg inh: -43.9%; PLK1 PBD inh: inconclusive; Sfp PPTase inh: -28.9%; VP16 counter: -1.0%; ALDH1A1 block: inconclusive

What do the screens show for `CN(CC(=O)Nc1cccc(S(=O)(=O)N(C)C)c1)Cc1ccccc1`?
RORg inh: 28.4%; PLK1 PBD inh: -2.1%; Sfp PPTase inh: 14.2%; VP16 counter: -4.2%

Results for CCN(CC)C(=O)C1=C(C)N(Cc2ccc(F)cc2)C(=O)C(CC(=O)NCCCN(C)C)C1 (configuration not stated) ?
PLK1 PBD inh: -4.6%

Results for CN1C(=O)/C(=C/c2ccccc2OCc2ccc(C(=O)O)cc2)NC1=S ?
RORg inh: 9.8%; PLK1 PBD inh: -7.4%; Sfp PPTase inh: 12.9%; VP16 counter: -21.5%; ALDH1A1 block: 2.9%

What do the screens show for `COCCN1C(=O)C(CC(=O)Nc2ccccc2)SC1=Nc1ccc(OC)cc1` (configuration not stated)?
RORg inh: 26.7%; PLK1 PBD inh: -1.3%; Sfp PPTase inh: 11.0%; VP16 counter: 10.5%; ALDH1A1 block: -7.4%

How did COc1ccccc1NS(=O)(=O)c1cc(NC(=O)c2ccc(Cl)nc2)ccc1Cl do in these assays?
RORg inh: 15.7%; PLK1 PBD inh: 2.3%; Sfp PPTase inh: -15.5%; VP16 counter: 20µM*; ALDH1A1 block: 25.1µM*

What do the screens show for `Cc1ccccc1-n1c(CSC(=N)N)nc2ccccc2c1=O`?
RORg inh: 3.7%; PLK1 PBD inh: -11.7%; Sfp PPTase inh: -16.0%; VP16 counter: 20.9%; ALDH1A1 block: inconclusive

Results for O=C(c1ccccc1F)N(Cc1cccnc1)Cc1cc2cc3c(cc2[nH]c1=O)OCCO3 ?
RORg inh: 21.2%; PLK1 PBD inh: 0.1%; Sfp PPTase inh: 4.3%; VP16 counter: 6.8%; ALDH1A1 block: inconclusive

What do the screens show for `CCOc1ccc(/C=N/Nc2ccccn2)cc1`?
RORg inh: 11.2µM*; PLK1 PBD inh: -1.1%; Sfp PPTase inh: -23.9%; VP16 counter: inconclusive; ALDH1A1 block: 8.4%

Results for COCCN1C(=O)COc2ccccc2C1C(=O)Nc1c(C)cccc1C (configuration not stated) ?
PLK1 PBD inh: -1.3%

How did CC(C)Cn1c(=O)c(CCC(=O)Nc2ccc(N3CCOCC3)cc2)nc2cc(Cl)ccc21 do in these assays?
RORg inh: 37.1%; PLK1 PBD inh: -9.6%; Sfp PPTase inh: 10.5%; VP16 counter: -12.4%

How did CC(=O)CSc1ncnc2sc3c(c12)CCC(C)C3 (configuration not stated) do in these assays?
RORg inh: 3.16µM*; PLK1 PBD inh: 23.8µM*; Sfp PPTase inh: -21.0%; VP16 counter: inconclusive; ALDH1A1 block: inconclusive

What do the screens show for `Clc1ccc2c(N/N=C/c3ccccc3Br)ccnc2c1`?
RORg inh: -109.5%; PLK1 PBD inh: 3.5%; Sfp PPTase inh: -29.0%; VP16 counter: 17.8µM*; ALDH1A1 block: 7.4%

What do the screens show for `Cc1nnc(N/N=C/c2ccc([N+](=O)[O-])cc2)n1N`?
RORg inh: inconclusive; PLK1 PBD inh: 0.2%; Sfp PPTase inh: 12.9%; VP16 counter: -14.3%; ALDH1A1 block: inconclusive

What do the screens show for `COc1ccc2nc(NC(=O)c3cnccn3)sc2c1`?
RORg inh: inconclusive; PLK1 PBD inh: -8.5%; Sfp PPTase inh: 2.7%; VP16 counter: 10µM*; ALDH1A1 block: -6.6%

What do the screens show for `S=c1[nH]nc(-c2cnccn2)n1-c1ccccc1`?
RORg inh: -28.7%; PLK1 PBD inh: -2.7%; Sfp PPTase inh: 56.2µM*; VP16 counter: 2.4%; ALDH1A1 block: -4.9%

How did COc1ccc(C(=O)N2CCC[C@@]3(CCN(Cc4nccs4)C3)C2)cc1 do in these assays?
RORg inh: 0.0%; Sfp PPTase inh: 14.5%; VP16 counter: 2.1%; ALDH1A1 block: 8.91µM*

Results for CCOC(=O)c1ccc(NC(=O)CSc2nc3sc(C(=O)O)c(C)c3c(=O)[nH]2)cc1 ?
RORg inh: 29.7%; PLK1 PBD inh: -4.8%; Sfp PPTase inh: 21.5%; VP16 counter: 2.9%; ALDH1A1 block: 14.1µM*

How did CCOC(=O)C1CCc2sc(N)c(C#N)c21 (configuration not stated) do in these assays?
RORg inh: 38.1%; PLK1 PBD inh: -17.8%; Sfp PPTase inh: 50.1µM*; VP16 counter: 1.3%; ALDH1A1 block: inconclusive

Results for Cc1cccc(C(=O)O/N=C/c2c(N3CCOCC3)n(C)c3ccccc23)c1 ?
RORg inh: 1.58µM*; Sfp PPTase inh: 6.5%; VP16 counter: 3.55µM*; ALDH1A1 block: 0.2%

Results for O=S1(=O)N[C@@H](Cc2ccccc2)COc2cccc(N3CCSCC3)c21 ?
PLK1 PBD inh: 1.1%

Results for Cc1ccc(N/C=C/C(=O)c2cccs2)cc1C ?
RORg inh: 12.6µM*; PLK1 PBD inh: -6.6%; Sfp PPTase inh: 50.1µM*; VP16 counter: inconclusive; ALDH1A1 block: inconclusive

What do the screens show for `O=C1C(=O)N(CCN2CCOCC2)C(c2ccccn2)/C1=C(/O)c1ccc(F)cc1` (configuration not stated)?
RORg inh: -16.8%[10 µM]; PLK1 PBD inh: 10.6µM*; Sfp PPTase inh: 56.2µM*; VP16 counter: 5.4%; ALDH1A1 block: 25.1µM*

Results for O=C(NC(=S)Nc1cccc([N+](=O)[O-])c1)c1ccco1 ?
RORg inh: -41.9%; PLK1 PBD inh: -10.2%; Sfp PPTase inh: inconclusive; VP16 counter: 12.9%; ALDH1A1 block: 2.6%

What do the screens show for `C[C@@H]1Oc2ccc(C(=O)C[C@@H](C(=O)O)c3ccc4c(c3)OCO4)cc2O1`?
ALDH1A1 block: 0.4%[13.5 µM]

How did NC(COCc1ccccc1)c1csc(Nc2ccccn2)n1 (configuration not stated) do in these assays?
PLK1 PBD inh: -6.9%

Results for Cc1ccc(-c2cc(C(=O)Nc3ccccc3C)c3ccccc3n2)o1 ?
RORg inh: inconclusive; PLK1 PBD inh: inconclusive; Sfp PPTase inh: 8.91µM*; VP16 counter: 12.6µM*; ALDH1A1 block: inconclusive
